Results from article PMC5515408, “Sequence-specific DNA binding by MYC/MAX to low-affinity non-E-box motifs”.
In all, about 5,000 sequences were measured (“log2 normalized fluorescence”: median about 0.089, highest 2% from about 0.81 on). The full list was thinned out, with the highest values kept by preference.

molecular target: MYC (p64);MAX (p21), in MYC:MAX (human;human, UniProt P01106-1;P61244-2 1-439;1-151, |); experiment: protein-binding microarray (anti-MAX antibody); PBM: 15 mM Tris-HCl pH 7.5, 100 mM KCl, 0.075% NP40, 7.5 mM beta-mercaptoethanol, 375 ng/ul BSA, 8 ng/ul poly(dA-dT):(dA-dT), 550 ng complex, 60 min, room tempe; high values mean tight binding; conditions: protein: recombinant;recombinant; tags: 6xHis;6xHis; copies: 1;1; label: 3' end of printed strand (linker) attached to glass slide; dsDNA, one strand shown
Sequence (P01106 16-454, chain 1 of 2): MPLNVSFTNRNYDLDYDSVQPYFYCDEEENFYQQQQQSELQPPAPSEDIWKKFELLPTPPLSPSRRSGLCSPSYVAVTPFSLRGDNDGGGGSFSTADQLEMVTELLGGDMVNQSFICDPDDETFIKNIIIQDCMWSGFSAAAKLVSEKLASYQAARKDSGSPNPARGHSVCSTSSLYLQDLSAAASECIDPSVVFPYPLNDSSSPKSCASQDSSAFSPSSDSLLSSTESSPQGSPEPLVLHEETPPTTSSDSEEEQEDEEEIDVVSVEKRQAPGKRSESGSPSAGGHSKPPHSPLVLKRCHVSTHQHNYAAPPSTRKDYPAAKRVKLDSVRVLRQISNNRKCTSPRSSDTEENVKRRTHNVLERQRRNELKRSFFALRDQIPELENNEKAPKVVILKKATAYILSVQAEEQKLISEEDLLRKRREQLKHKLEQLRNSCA
Sequence (P61244 other isoform, or with tags, fused parts or gaps |, chain 2 of 2): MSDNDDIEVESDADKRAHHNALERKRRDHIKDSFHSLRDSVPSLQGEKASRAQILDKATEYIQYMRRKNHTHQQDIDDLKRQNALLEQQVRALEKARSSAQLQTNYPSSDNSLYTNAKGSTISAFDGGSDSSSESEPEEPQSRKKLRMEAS
How it was run: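 Binding, given as log2 normalized fluorescence, was measured on a custom Agilent glass array. The array bore ~5000 unique 12-nt sequences spotted in triplicate and converted to double strands by primer extension. It was incubated with 550 ng of human His-tagged MYC:MAX or MAX:MAX dimers from E. coli for 60 min at room temperature in Tris-KCl buffer, pH 7.5, with NP40, BSA and poly(dA-dT) competitor, and bound protein was detected with anti-MAX and secondary antibodies and scanned at 543 nm.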

Sequence	binding signal
CCGGCTGACACGTGTACTTAATAGCTAAGATTACTATATCGACG	0.823 log2 normalized fluorescence
CCGGCTGTCACGTGTTCTTAATAGCTAAGATTACTATATCGACG	0.848 log2 normalized fluorescence
CCGGCTGACACGTGTCCTTAATAGCTAAGATTACTATATCGACG	0.926 log2 normalized fluorescence
CCGGCTGAACCAACGTATTAATAGCTAAGATTACTATATCGACG	0.302 log2 normalized fluorescence
CCGGCCAGCACGTGGTATTAATAGCTAAGATTACTATATCGACG	0.793 log2 normalized fluorescence
CCGGCTGAGGCCCCGTATTAATAGCTAAGATTACTATATCGACG	0.00137 log2 normalized fluorescence
CCGGCTGATACACGGTATTAATAGCTAAGATTACTATATCGACG	0.262 log2 normalized fluorescence
CCGGCTGACACTTAGTATTAATAGCTAAGATTACTATATCGACG	0.231 log2 normalized fluorescence
CCGGCTGAGGGCTTGTATTAATAGCTAAGATTACTATATCGACG	0.0447 log2 normalized fluorescence
CCGGCTGAATCAAAGTATTAATAGCTAAGATTACTATATCGACG	-0.00984 log2 normalized fluorescence
CCGGCCGCGACGTGGTATTAATAGCTAAGATTACTATATCGACG	0.471 log2 normalized fluorescence
CCGGCTGATACTTGGTTTTAATAGCTAAGATTACTATATCGACG	0.0375 log2 normalized fluorescence
CCGGCTGAGGTAATGTATTAATAGCTAAGATTACTATATCGACG	0.138 log2 normalized fluorescence
CCGGCTGAAAGGTCGTATTAATAGCTAAGATTACTATATCGACG	0.0812 log2 normalized fluorescence
CCGGCTGATGCGCAGTATTAATAGCTAAGATTACTATATCGACG	0.0262 log2 normalized fluorescence
CCGGCCGCCACGTAGTATTAATAGCTAAGATTACTATATCGACG	0.312 log2 normalized fluorescence
CCGGCTGAAACGTGGTCTTAATAGCTAAGATTACTATATCGACG	0.74 log2 normalized fluorescence
CCGGCAGAGACGTGGTATTAATAGCTAAGATTACTATATCGACG	0.387 log2 normalized fluorescence
CCGGCTGACACGTGAAGTTAATAGCTAAGATTACTATATCGACG	0.527 log2 normalized fluorescence
CCGGCGGGCACGTGGTATTAATAGCTAAGATTACTATATCGACG	0.738 log2 normalized fluorescence
CCGGCTGAAGATGTGTATTAATAGCTAAGATTACTATATCGACG	0.0913 log2 normalized fluorescence
CCGGCCTACACGTGGTATTAATAGCTAAGATTACTATATCGACG	0.805 log2 normalized fluorescence

Sequence	binding signal
CCGGCTGAAGGCCCGTATTAATAGCTAAGATTACTATATCGACG	0.0982 log2 normalized fluorescence
CCGGCTGAAAAGAGGTATTAATAGCTAAGATTACTATATCGACG	-0.00138 log2 normalized fluorescence
CCGGCTGACCCCGTGTATTAATAGCTAAGATTACTATATCGACG	0.42 log2 normalized fluorescence
CCGGCCATCACGTGGTATTAATAGCTAAGATTACTATATCGACG	0.764 log2 normalized fluorescence
CCGGCTGACACGTGGCGTTAATAGCTAAGATTACTATATCGACG	0.519 log2 normalized fluorescence
CCGGCAGCCACGTTGTATTAATAGCTAAGATTACTATATCGACG	0.643 log2 normalized fluorescence
CCGGCTGAGGGTCGGTATTAATAGCTAAGATTACTATATCGACG	0.137 log2 normalized fluorescence
CCGGCGGACACGTGGAGTTAATAGCTAAGATTACTATATCGACG	0.745 log2 normalized fluorescence
CCGGCTGAGAACACGTATTAATAGCTAAGATTACTATATCGACG	0.318 log2 normalized fluorescence
CCGGCTGACACGTGATGTTAATAGCTAAGATTACTATATCGACG	0.851 log2 normalized fluorescence
CCGGCCGGCACGTGGTATTAATAGCTAAGATTACTATATCGACG	0.723 log2 normalized fluorescence
CCGGCTGGGGCGTGGTATTAATAGCTAAGATTACTATATCGACG	0.471 log2 normalized fluorescence
CCGGCTGACACGTGGAGTTAATAGCTAAGATTACTATATCGACG	0.923 log2 normalized fluorescence
CCGGCTGCGACGTGGTATTAATAGCTAAGATTACTATATCGACG	0.41 log2 normalized fluorescence
CCGGCAGACACGTGATATTAATAGCTAAGATTACTATATCGACG	0.851 log2 normalized fluorescence
CCGGCAGCTACGTGGTATTAATAGCTAAGATTACTATATCGACG	0.389 log2 normalized fluorescence
CCGGCTCTTACGTGGTATTAATAGCTAAGATTACTATATCGACG	0.358 log2 normalized fluorescence
CCGGCTGACCTCTGGTATTAATAGCTAAGATTACTATATCGACG	-0.0273 log2 normalized fluorescence
CCGGCTGAACAAGTGTATTAATAGCTAAGATTACTATATCGACG	0.224 log2 normalized fluorescence
CCGGCTGACACGTGACATTAATAGCTAAGATTACTATATCGACG	0.756 log2 normalized fluorescence
CCGGCTTGCACGTGGTATTAATAGCTAAGATTACTATATCGACG	1.01 log2 normalized fluorescence
CCGGCTGGTACGTGGTCTTAATAGCTAAGATTACTATATCGACG	0.364 log2 normalized fluorescence

Sequence	binding signal
CCGGCTCCAACGTGGTATTAATAGCTAAGATTACTATATCGACG	0.579 log2 normalized fluorescence
CCGGCTGACGCGGAGTATTAATAGCTAAGATTACTATATCGACG	0.127 log2 normalized fluorescence
CCGGCTGACACGTGTTGTTAATAGCTAAGATTACTATATCGACG	0.83 log2 normalized fluorescence
CCGGCTCTCACGTGGTCTTAATAGCTAAGATTACTATATCGACG	0.836 log2 normalized fluorescence
CCGGCTTACACGTGATATTAATAGCTAAGATTACTATATCGACG	0.75 log2 normalized fluorescence
CCGGCTGACACTTTGTATTAATAGCTAAGATTACTATATCGACG	0.302 log2 normalized fluorescence
CCGGCTGACACGCGGTATTAATAGCTAAGATTACTATATCGACG	0.487 log2 normalized fluorescence
CCGGCATACACTTGGTATTAATAGCTAAGATTACTATATCGACG	0.425 log2 normalized fluorescence
CCGGCTGAGCAGCGGTATTAATAGCTAAGATTACTATATCGACG	0.0954 log2 normalized fluorescence
CCGGCCGACACGTGCTTTTAATAGCTAAGATTACTATATCGACG	0.852 log2 normalized fluorescence
CCGGCTGTCCCCTGGTATTAATAGCTAAGATTACTATATCGACG	-0.00889 log2 normalized fluorescence
CCGGCTGAAACGTTGTATTAATAGCTAAGATTACTATATCGACG	0.435 log2 normalized fluorescence
CCGGCTGAGGGAGAGTATTAATAGCTAAGATTACTATATCGACG	-0.0403 log2 normalized fluorescence
CCGGCTGAGGGGGAGTATTAATAGCTAAGATTACTATATCGACG	0.823 log2 normalized fluorescence
CCGGCTGACGTCAGGTATTAATAGCTAAGATTACTATATCGACG	0.293 log2 normalized fluorescence
CCGGCGAACACGTGGTATTAATAGCTAAGATTACTATATCGACG	0.76 log2 normalized fluorescence
CCGGCTCACACGTGGGCTTAATAGCTAAGATTACTATATCGACG	0.832 log2 normalized fluorescence
CCGGCTGAGACCTGCTATTAATAGCTAAGATTACTATATCGACG	-0.0388 log2 normalized fluorescence
CCGGCTGAGTGAGGGTATTAATAGCTAAGATTACTATATCGACG	0.097 log2 normalized fluorescence
CCGGCTCACACGTGATATTAATAGCTAAGATTACTATATCGACG	0.75 log2 normalized fluorescence
CCGGCTGGCACCTGGCATTAATAGCTAAGATTACTATATCGACG	0.319 log2 normalized fluorescence
CCGGCTGACACGTGATATTAATAGCTAAGATTACTATATCGACG	0.522 log2 normalized fluorescence

Sequence	binding signal
CCGGCTGAACAAGGGTATTAATAGCTAAGATTACTATATCGACG	0.093 log2 normalized fluorescence
CCGGCTGACACGTAGTTTTAATAGCTAAGATTACTATATCGACG	0.406 log2 normalized fluorescence
CCGGCTGACACGTGTGATTAATAGCTAAGATTACTATATCGACG	0.872 log2 normalized fluorescence
CCGGCTGACTAGTAGTATTAATAGCTAAGATTACTATATCGACG	-0.00827 log2 normalized fluorescence
CCGGCTGACCTATGGTATTAATAGCTAAGATTACTATATCGACG	0.108 log2 normalized fluorescence
CCGGCTGAAATCGCGTATTAATAGCTAAGATTACTATATCGACG	0.18 log2 normalized fluorescence
CCGGCTGACCTTGAGTATTAATAGCTAAGATTACTATATCGACG	0.204 log2 normalized fluorescence
CCGGCTAACACGTGGTTTTAATAGCTAAGATTACTATATCGACG	1.01 log2 normalized fluorescence
CCGGCTGAATGTTGGTATTAATAGCTAAGATTACTATATCGACG	0.176 log2 normalized fluorescence
CCGGCTGAATACCTGTATTAATAGCTAAGATTACTATATCGACG	0.159 log2 normalized fluorescence
CCGGCTGAAGGGCAGTATTAATAGCTAAGATTACTATATCGACG	-0.0227 log2 normalized fluorescence
CCGGCTGAGGTCGCGTATTAATAGCTAAGATTACTATATCGACG	0.0221 log2 normalized fluorescence
CCGGCTGACTGTGAGTATTAATAGCTAAGATTACTATATCGACG	0.00564 log2 normalized fluorescence
CCGGCCACCACGTGGTATTAATAGCTAAGATTACTATATCGACG	0.975 log2 normalized fluorescence
CCGGCTGTCACGTGATATTAATAGCTAAGATTACTATATCGACG	0.587 log2 normalized fluorescence
CCGGCACGCACGTGGTATTAATAGCTAAGATTACTATATCGACG	0.838 log2 normalized fluorescence
CCGGCTGTCAAGTGGCATTAATAGCTAAGATTACTATATCGACG	0.1 log2 normalized fluorescence
CCGGCTGAGTCCGCGTATTAATAGCTAAGATTACTATATCGACG	0.0725 log2 normalized fluorescence
CCGGCCTTCACGTGGTATTAATAGCTAAGATTACTATATCGACG	0.765 log2 normalized fluorescence
CCGGCTGACACGTGGGGTTAATAGCTAAGATTACTATATCGACG	1 log2 normalized fluorescence
CCGGCTGAACGGACGTATTAATAGCTAAGATTACTATATCGACG	0.0519 log2 normalized fluorescence
CCGGCTGATGTTCTGTATTAATAGCTAAGATTACTATATCGACG	0.261 log2 normalized fluorescence

Sequence	binding signal
CCGGCTCACGATGGGGCTTAATAGCTAAGATTACTATATCGACG	0.398 log2 normalized fluorescence
CCGGCTGAGCCGCTGTATTAATAGCTAAGATTACTATATCGACG	0.0565 log2 normalized fluorescence
CCGGCCCCCACGTGGTATTAATAGCTAAGATTACTATATCGACG	0.854 log2 normalized fluorescence
CCGGCTGCCACGTGTTATTAATAGCTAAGATTACTATATCGACG	0.969 log2 normalized fluorescence
CCGGCTGCCACGTGCTTTTAATAGCTAAGATTACTATATCGACG	0.652 log2 normalized fluorescence
CCGGCGGTCACGTGGTATTAATAGCTAAGATTACTATATCGACG	0.805 log2 normalized fluorescence
CCGGCAATCTAGTCTACTTAATAGCTAAGATTACTATATCGACG	0.0163 log2 normalized fluorescence
CCGGCAGACACATGGTATTAATAGCTAAGATTACTATATCGACG	0.834 log2 normalized fluorescence
CCGGCGGACGCGTGGTATTAATAGCTAAGATTACTATATCGACG	0.64 log2 normalized fluorescence
CCGGCTGGCACCCGGTATTAATAGCTAAGATTACTATATCGACG	0.242 log2 normalized fluorescence
CCGGCTGACACGTGCATTTAATAGCTAAGATTACTATATCGACG	0.894 log2 normalized fluorescence
CCGGCTGAAACATCGTATTAATAGCTAAGATTACTATATCGACG	0.226 log2 normalized fluorescence
CCGGCTGACCATTGGTATTAATAGCTAAGATTACTATATCGACG	0.0788 log2 normalized fluorescence
CCGGCTGACACGCGAGATTAATAGCTAAGATTACTATATCGACG	0.438 log2 normalized fluorescence
CCGGCTGACACGTGAGGTTAATAGCTAAGATTACTATATCGACG	0.702 log2 normalized fluorescence
CCGGCTGATAAGGTGTATTAATAGCTAAGATTACTATATCGACG	0.0319 log2 normalized fluorescence
CCGGCTGAACTCGAGTATTAATAGCTAAGATTACTATATCGACG	0.253 log2 normalized fluorescence
CCGGCTGAACGGTTGTATTAATAGCTAAGATTACTATATCGACG	0.123 log2 normalized fluorescence
